Here are results for 24 compounds from PubChem BioAssay.

Assay [1] in a line: sensitizers of A549 cells to miR-34 induction, primary screen, imaging, A549 dox-inducible miR-34, nuclei and caspase counts (AID 1347080;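 active = compounds whose cell count with miR-34 switched on is under 0.7 times the count with it off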; also: test concentration not given here). As to conditions: A549 miR-34 inducible, Hoechst nuclei count, 48 h.
Assay [2] in a line: survival rescue of mitochondrial mutant cells in low glucose, primary screen, MELAS cybrids, Rieske KO mouse fibroblasts, CellTiter-Glo (AID 1508586;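 active = mean z-score across replicates of 1.96 or higher in either the MELAS or the Rieske mutant cell line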;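 also: test concentration not given here; z relative to plate mean and SD of compound and empty wells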). In general terms: In ATP-based viability assays light output follows the ATP content of the culture.
Assay [3] in a line: viability rescue of complex I mutant cybrids, primary screen, cell-based, galactose medium, ATP luminescence (AID 1645843).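 Also: positive z means more ATP and so rescue of galactose-driven cybrid death.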 As to conditions: complex I mutant cybrid cells, 72 h, stronger effect = higher value.
The mark [4] stands for this setting: stronger effect = lower value, cell number ratio, induced over uninduced.
The mark [5] stands for this setting: measured here: relative caspase fold change +Dox/-Dox.
The mark [6] stands for this setting: measured here: total cells with miR-34 induction, stronger effect = lower value.
The mark [7] stands for this setting: measured here: total cells without miR-34 induction.
Where [8] appears, read: MELAS cybrid survival, CellTiter-Glo 48 h, stronger effect = higher value.
Setting [9] is: Rieske KO mouse fibroblast survival, CellTiter-Glo 72 h.

Activity calls are given as the source filed them.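 The calls were made as follows, unless noted: active = z-score of at least 1.8 in each of two replicates, scored against plate mean and spread of sample wells; inactive = the rest.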

Regarding `CC(C)(C)C(=O)Nc1ccc2c(c1)CC(=O)N2`, the fold change in assay [1] (setting [4]) was 0.817 (inactive); in assay [1] (setting [5]), 1.77. For the same compound, the cell count was 8370 in assay [1] (setting [6]) and 10200 in assay [1] (setting [7]). Also, the z-score in assay [2] (setting [8]) is 0.0898 (inactive); in assay [2] (setting [9]), 0.0111; in assay [3], -0.52 (inactive).
As to `O=C(O)c1ccc2ccccc2n1`, the fold change in assay [1] (setting [4]) was 0.876 (inactive); in assay [1] (setting [5]) it was 0.492. Besides, the cell count in assay [1] (setting [6]) was determined as 7890; in assay [1] (setting [7]), 9000. For the same compound, the z-score in assay [2] (setting [8]) was -1.05 (inactive); in assay [2] (setting [9]), -0.692; in assay [3] it was 0.485 (inactive).
Turning to `CCC1C(=O)N(C)CCN1C(=O)Nc1nc(C)ns1` (stereo not drawn), the figures for the fold change in assay [1] (setting [4]) and in assay [1] (setting [5]) were 1.02 (inactive) and 1.35, respectively. The cell count in assay [1] (setting [6]) worked out at 8670; in assay [1] (setting [7]), 8510. The z-score in assay [2] (setting [8]) was -0.0427 (inactive); in assay [2] (setting [9]), -0.105; in assay [3] it was -0.49 (inactive).
In the case of `Cn1cc(/C=C/C(=O)N2CCc3[nH]nc(-c4ccccc4F)c3C2)cn1`, the fold change was 0.865 (inactive) in assay [1] (setting [4]) and 2.04 in assay [1] (setting [5]). Moreover, the cell count in assay [1] (setting [6]) came to 7720; in assay [1] (setting [7]), 8920. Moreover, the z-score is -0.472 (inactive) in assay [2] (setting [8]), -0.29 in assay [2] (setting [9]) and -0.48 (inactive) in assay [3].
As for `COC(=O)CN1CCN(C(=O)Nc2n[nH]c(-c3ccco3)n2)CC1=O`, the fold change in assay [1] (setting [4]) is 0.915 (inactive); in assay [1] (setting [5]) it was 1.4. Besides, the cell count in assay [1] (setting [6]) was found to be 9430; in assay [1] (setting [7]) it was 10300. Also, the z-score in assay [2] (setting [8]) is 0.382 (inactive); in assay [2] (setting [9]), 0.531; in assay [3], 1.98 (inactive).
Regarding `Cc1ccc(-c2ncnc3scc(C)c23)c2cccnc12`, the fold change in assay [1] (setting [4]) is 0.907 (inactive); in assay [1] (setting [5]), 1.31. In addition, the cell count in assay [1] (setting [6]) turned out to be 8040; in assay [1] (setting [7]) it was 8860. The z-score is -0.0169 (inactive) in assay [2] (setting [8]), -0.263 in assay [2] (setting [9]) and -0.425 (inactive) in assay [3].
Consider `COc1cccc2ccc(-c3coc4ccccc4c3=O)nc12`, for which the fold change was 0.946 (inactive) in assay [1] (setting [4]) and 0.913 in assay [1] (setting [5]). Also, the cell count in assay [1] (setting [6]) came out at 7730; in assay [1] (setting [7]), 8170. The z-score in assay [2] (setting [8]) is -0.341 (inactive); in assay [2] (setting [9]), 0.246; in assay [3], 2.79 (active).
Consider `O=C(O)CCCc1nc(-c2cccc([N+](=O)[O-])c2)no1`, for which the values for the fold change in assay [1] (setting [4]) and in assay [1] (setting [5]) were 0.855 (inactive) and 0.356, respectively. In addition, the cell count in assay [1] (setting [6]) worked out at 7990; in assay [1] (setting [7]), 9350. Further, the figures for the z-score in assay [2] (setting [8]), in assay [2] (setting [9]) and in assay [3] were 1.15 (inactive), -0.0224 and 0.71 (inactive), respectively.
As for `CN(Cc1noc(C2CCCC2)n1)C(=O)c1nc(=O)[nH]c2ccccc12`, the fold change in assay [1] (setting [4]) was 0.914 (inactive); in assay [1] (setting [5]) it was 1.01. Besides, the cell count amounted to 8520 in assay [1] (setting [6]) and 9320 in assay [1] (setting [7]). For the same compound, the values for the z-score in assay [2] (setting [8]), in assay [2] (setting [9]) and in assay [3] were -0.339 (inactive), 0.124 and -0.525 (inactive), respectively.
Consider `O=C1CN(c2ncnc3sccc23)CCN1C1CCCC1`, for which the fold change was 0.857 (inactive) in assay [1] (setting [4]) and 1.28 in assay [1] (setting [5]). The cell count in assay [1] (setting [6]) is 8070; in assay [1] (setting [7]), 9410. For the same compound, the z-score was -1.24 (inactive) in assay [2] (setting [8]), -0.154 in assay [2] (setting [9]) and 1.98 (inactive) in assay [3].
In the case of `COc1ccc(CC(N)=O)cc1`, the values for the fold change in assay [1] (setting [4]) and in assay [1] (setting [5]) were 0.918 (inactive) and 0.564, respectively. The cell count in assay [1] (setting [6]) turned out to be 8020; in assay [1] (setting [7]), 8730. Also, the figures for the z-score in assay [2] (setting [8]), in assay [2] (setting [9]) and in assay [3] were 0.385 (inactive), 0.663 and -0.175 (inactive), respectively.
With `CC(C)C(=O)N1CCC(CNC(=O)c2ccno2)CC1`, the fold change was 0.927 (inactive) in assay [1] (setting [4]) and 0.833 in assay [1] (setting [5]). Further, the cell count in assay [1] (setting [6]) turned out to be 9650; in assay [1] (setting [7]), 10400. In addition, the z-score was 0.208 (inactive) in assay [2] (setting [8]), 0.293 in assay [2] (setting [9]) and -0.57 (inactive) in assay [3].
For `Cc1ccc2nc(C3CCCN3c3ncc(C)c(-c4cnn(C)c4)n3)[nH]c2c1` (stereo not drawn), the fold change is 0.91 (inactive) in assay [1] (setting [4]) and 1.37 in assay [1] (setting [5]). Besides, the cell count in assay [1] (setting [6]) worked out at 7980; in assay [1] (setting [7]), 8770. The figures for the z-score in assay [2] (setting [8]), in assay [2] (setting [9]) and in assay [3] were -0.0346 (inactive), 0.328 and -0.325 (inactive), respectively.
Consider `COc1ccc(S(=O)(=O)N2CCN(S(=O)(=O)c3ccc4c(c3)OCCO4)CC2)cc1`, for which the figures for the fold change in assay [1] (setting [4]) and in assay [1] (setting [5]) were 0.881 (inactive) and 0.373, respectively. The cell count in assay [1] (setting [6]) worked out at 8270; in assay [1] (setting [7]), 9390. Further, the z-score in assay [2] (setting [8]) was -0.316 (inactive); in assay [2] (setting [9]), -0.269; in assay [3], 0.51 (inactive).
`O=c1cc(-c2ccncc2)nc(-c2cccc(CN3CCCC(CO)C3)c2)[nH]1` (stereo not drawn): the fold change in assay [1] (setting [4]) was 0.934 (inactive); in assay [1] (setting [5]), 0.922. The cell count in assay [1] (setting [6]) stood at 8470; in assay [1] (setting [7]), 9070. Besides, the z-score in assay [2] (setting [8]) was -0.423 (inactive); in assay [2] (setting [9]), 0.0738; in assay [3], 0.08 (inactive).
In the case of `COc1ccc(-c2cc(-n3cccn3)ncn2)c(-n2cccn2)c1`, the results for the fold change in assay [1] (setting [4]) and in assay [1] (setting [5]) were 0.922 (inactive) and 1.07, respectively. Further, the cell count in assay [1] (setting [6]) worked out at 8340; in assay [1] (setting [7]) it was 9050. In addition, the z-score is -0.554 (inactive) in assay [2] (setting [8]), 0.208 in assay [2] (setting [9]) and -0.595 (inactive) in assay [3].
Turning to `Cc1nc(CCNC(=O)Nc2nnc(-c3cccs3)s2)sc1C`, the figures for the fold change in assay [1] (setting [4]) and in assay [1] (setting [5]) were 0.877 (inactive) and 1.44, respectively. In addition, the cell count in assay [1] (setting [6]) turned out to be 7610; in assay [1] (setting [7]), 8680. Also, the values for the z-score in assay [2] (setting [8]), in assay [2] (setting [9]) and in assay [3] were -0.443 (inactive), -0.248 and 0.645 (inactive), respectively.
As for `Cc1ncc(-c2cc(C(=O)N(C)Cc3csc(C)n3)c3ccc(F)cc3n2)cn1`, the fold change in assay [1] (setting [4]) is 0.883 (inactive); in assay [1] (setting [5]) it was 2.05. Besides, the results for the cell count in assay [1] (setting [6]) and in assay [1] (setting [7]) were 8360 and 9470, respectively. Besides, the z-score in assay [2] (setting [8]) is -0.361 (inactive); in assay [2] (setting [9]), -0.299; in assay [3], -0.38 (inactive).
Consider `OCCCc1cn(C2CCN(c3nn4cnnc4c4ccccc34)CC2)nn1`, for which the values for the fold change in assay [1] (setting [4]) and in assay [1] (setting [5]) were 0.902 (inactive) and 1.35, respectively. The results for the cell count in assay [1] (setting [6]) and in assay [1] (setting [7]) were 8970 and 9940, respectively. Besides, the values for the z-score in assay [2] (setting [8]), in assay [2] (setting [9]) and in assay [3] were 0.105 (inactive), -0.51 and -0.54 (inactive), respectively.
Take `O=S(=O)(O)c1cccc2cccc(Nc3ccccc3)c12`: the fold change in assay [1] (setting [4]) is 0.946 (inactive); in assay [1] (setting [5]), 0.486. In addition, the results for the cell count in assay [1] (setting [6]) and in assay [1] (setting [7]) were 8990 and 9500, respectively. Besides, the figures for the z-score in assay [2] (setting [8]), in assay [2] (setting [9]) and in assay [3] were -0.258 (inactive), -0.0194 and 0.715 (inactive), respectively.
For `O=[N+]([O-])c1ccc2[nH]ncc2c1`, the fold change was 0.885 (inactive) in assay [1] (setting [4]) and 0.558 in assay [1] (setting [5]). Further, the cell count in assay [1] (setting [6]) was 8690; in assay [1] (setting [7]) it was 9820. The z-score in assay [2] (setting [8]) was 0.727 (inactive); in assay [2] (setting [9]), -0.415; in assay [3], -0.195 (inactive).
On to `O=C(NN=Cc1cc(Br)c(O)c(Br)c1O)c1cccc(Br)c1`, for which the fold change in assay [1] (setting [4]) is 0.911 (inactive); in assay [1] (setting [5]), 0.461. In addition, the values for the cell count in assay [1] (setting [6]) and in assay [1] (setting [7]) were 2930 and 3220, respectively. The z-score is 1.44 (inactive) in assay [2] (setting [8]), 0.907 in assay [2] (setting [9]) and -2.57 (inactive) in assay [3].
Consider `CCNC(=O)c1cccnc1N1CCN(c2ccc(C)cc2C)CC1`, for which the fold change in assay [1] (setting [4]) was 0.919 (inactive); in assay [1] (setting [5]) it was 1.12. The values for the cell count in assay [1] (setting [6]) and in assay [1] (setting [7]) were 6880 and 7490, respectively. In addition, the z-score in assay [2] (setting [8]) is -0.459 (inactive); in assay [2] (setting [9]), 0.378; in assay [3], -0.485 (inactive).
Turning to `COc1ccc(OC)c(-c2nc3ccccc3o2)c1`, the results for the fold change in assay [1] (setting [4]) and in assay [1] (setting [5]) were 0.826 (inactive) and 1.28, respectively. The cell count in assay [1] (setting [6]) came to 6950; in assay [1] (setting [7]), 8410. The z-score is 0.0538 (inactive) in assay [2] (setting [8]), 0.572 in assay [2] (setting [9]) and -0.51 (inactive) in assay [3].
